Several values for one entry are separate records, joined by “and”; a condition that tells them apart may be missing. Equal values may be shown once. Screen size: about 5,500 compounds; about 2,000 (36%) were called active. Inconclusive results (about 18%) are left out. Rule as the data show it: active = normalized growth mostly below about 0.91 (no sharp cut-off); inconclusive = no clear call, values can overlap the other calls; inactive = mostly above about 0.92. The list shows a part of the results.
Assay: chemical genetic growth profiling, strain panel (AID 1159580);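 also: tested at 20 µM; growth read once vehicle control cultures reached saturation at 30 °C; 1 = growth at the plate median or of vehicle wells; lower values mean less growth of the strain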
Details: S. cerevisiae deletion strains, growth OD

Measured: normalized growth

COc1ccc(NS(=O)(=O)c2ccc(N)cc2)nn1
inactive: locus YAL013W, strain DEP1, stronger effect = lower value 1.01 | locus YAL021C, strain ccr4, stronger effect = lower value 0.989 | locus YAL026C, strain drs2, stronger effect = lower value 1 | locus YAL030W, strain snc1, stronger effect = lower value 0.996 | locus YBL061C, strain skt5, stronger effect = lower value 0.992 | locus YBR009C, strain hhf1, stronger effect = lower value 0.978 | locus YBR021W, strain FUR4, stronger effect = lower value 1.02 | locus YBR023C, strain chs3, stronger effect = lower value 1.01 | locus YBR171W, strain sec66, stronger effect = lower value 0.999 | locus YBR229C, strain ROT2, stronger effect = lower value 1.02 | locus YBR231C, strain swc5, stronger effect = lower value 1 | locus YBR279W, strain paf1, stronger effect = lower value 1 | locus YCL011C, strain gbp2, stronger effect = lower value 1.01 | locus YCL016C, strain dcc1, stronger effect = lower value 0.996 | locus YCL029C, strain bik1, stronger effect = lower value 0.996 | locus YCL069W, strain vba3, stronger effect = lower value 0.992 | locus YCR088W, strain abp1, stronger effect = lower value 1 | locus YDL005C, strain med2, stronger effect = lower value 0.998 | locus YDL035C, strain GPR1, stronger effect = lower value 1.02 | locus YDL040C, strain nat1, stronger effect = lower value 1 | locus YDL074C, strain BRE1, stronger effect = lower value 1.04 | locus YDL101C, strain DUN1, stronger effect = lower value 1.03 | locus YDL134C, strain PPH21, stronger effect = lower value 1.01 | locus YDL185W, strain tfp1, stronger effect = lower value 0.996 | locus YDL192W, strain arf1, stronger effect = lower value 0.99 | locus YDR001C, strain nth1, stronger effect = lower value 1.01 | locus YDR069C, strain doa4, stronger effect = lower value 1 | locus YDR101C, strain arx1, stronger effect = lower value 1 | locus YDR137W, strain rgp1, stronger effect = lower value 1 | locus YDR150W, strain NUM1, stronger effect = lower value 1.02 | locus YDR159W, strain sac3, stronger effect = lower value 0.907 | locus YDR162C, strain NBP2, stronger effect = lower value 1.01 | locus YDR195W, strain ref2 1 | locus YDR297W, strain sur2, stronger effect = lower value 0.989 | locus YDR318W, strain mcm21, stronger effect = lower value 0.988 | locus YDR334W, strain swr1, stronger effect = lower value 1.01 | locus YDR335W, strain msn5, stronger effect = lower value 1 | locus YDR388W, stronger effect = lower value 0.993 | locus YDR392W, strain spt3, stronger effect = lower value 0.881 | locus YDR502C, strain sam2, stronger effect = lower value 0.983 | locus YEL003W, strain gim4, stronger effect = lower value 1.02 | locus YEL037C, strain rad23, stronger effect = lower value 0.995 | locus YEL061C, strain CIN8 (second series), stronger effect = lower value 1.01 | locus YEL061C, strain CIN8, stronger effect = lower value 1.02 | locus YER015W, strain faa2, stronger effect = lower value 1.01 | locus YER016W, strain bim1, stronger effect = lower value 0.988 | locus YER110C, stronger effect = lower value 0.992 | locus YER111C, strain swi4, stronger effect = lower value 0.995 | locus YER155C, strain BEM2 (second series), stronger effect = lower value 0.962 | locus YER155C, strain BEM2, stronger effect = lower value 1 | locus YER167W, strain BCK2, stronger effect = lower value 1.01 | locus YFR010W, strain ubp6, stronger effect = lower value 1 | locus YGL078C, strain dbp3, stronger effect = lower value 0.986 | locus YGL086W, strain mad1, stronger effect = lower value 0.995 | locus YGL167C, strain pmr1, stronger effect = lower value 0.999 | locus YGL173C, strain kem1, stronger effect = lower value 1 | locus YGL227W, strain vid30, stronger effect = lower value 1 | locus YGL240W, strain doc1, stronger effect = lower value 0.987 | locus YGL248W, strain PDE1, stronger effect = lower value 1.03 | locus YGL253W, strain hxk2, stronger effect = lower value 1.01 | locus YGR135W, strain pre9, stronger effect = lower value 0.982 | locus YGR252W, strain gcn5, stronger effect = lower value 0.953 | locus YHR013C, strain ard1, stronger effect = lower value 0.987 | locus YHR027C, strain rpn1, stronger effect = lower value 0.999 | locus YHR030C, strain SLT2, stronger effect = lower value 1.02 and 0.989 | locus YHR079C, strain IRE1 (second series), stronger effect = lower value 0.998 | locus YHR079C, strain IRE1, stronger effect = lower value 0.995 | locus YHR094C, strain hxt1, stronger effect = lower value 0.984 | locus YHR129C, strain ARP1, stronger effect = lower value 1.01 | locus YHR142W, strain chs7, stronger effect = lower value 1 | locus YHR200W, strain rpn10, stronger effect = lower value 0.999 | locus YIL066C, strain RNR3, stronger effect = lower value 1.03 | locus YIL073C, strain SPO22, stronger effect = lower value 0.965 | locus YIL125W, strain kgd1, stronger effect = lower value 0.996 | locus YIR030C, strain dcg1, stronger effect = lower value 0.99 | locus YJL092W, strain hpr5, stronger effect = lower value 1 | locus YJL095W, strain BCK1 (second series), stronger effect = lower value 1 | locus YJL095W, strain BCK1, stronger effect = lower value 1.05 and 1.01 | locus YJL115W, strain asf1, stronger effect = lower value 0.996 | locus YJL129C, strain trk1, stronger effect = lower value 1 | locus YJL134W, strain LCB3, stronger effect = lower value 1.01 | locus YJL154C, strain vps35, stronger effect = lower value 0.997 | locus YJL164C, strain tpk1, stronger effect = lower value 0.985 | locus YJL166W, strain qcr8, stronger effect = lower value 1.02 | locus YJL168C, strain set2, stronger effect = lower value 0.996 | locus YJL187C, strain SWE1 (second series), stronger effect = lower value 1.03 | locus YJR043C, strain POL32, stronger effect = lower value 1.01 | locus YJR066W, strain TOR1, stronger effect = lower value 0.934
